# Screens as filed in PubChem BioAssay.
# A selection: hits, their analogues and other compounds. The true share with any hit is near 3.3%.
# AmpC no deterg = inhibitors of E. coli AmpC beta-lactamase without detergent; Potency, µM (doses to about 57.1 µM), for the others: top-dose activity change, negative = inhibition, most hits filed as inhibitors; AmpC nitrocefin hydrolysis, absorbance 480 nm, 0.0001% Triton; P00811; hit rate 0.52% among 330,000; AID 485341;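 note: plate controls were no compound for no effect and no enzyme for full effect; nearly all actives have a fitted effect of over 20% in size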
# Target sequence (P00811 whole entry, looked up): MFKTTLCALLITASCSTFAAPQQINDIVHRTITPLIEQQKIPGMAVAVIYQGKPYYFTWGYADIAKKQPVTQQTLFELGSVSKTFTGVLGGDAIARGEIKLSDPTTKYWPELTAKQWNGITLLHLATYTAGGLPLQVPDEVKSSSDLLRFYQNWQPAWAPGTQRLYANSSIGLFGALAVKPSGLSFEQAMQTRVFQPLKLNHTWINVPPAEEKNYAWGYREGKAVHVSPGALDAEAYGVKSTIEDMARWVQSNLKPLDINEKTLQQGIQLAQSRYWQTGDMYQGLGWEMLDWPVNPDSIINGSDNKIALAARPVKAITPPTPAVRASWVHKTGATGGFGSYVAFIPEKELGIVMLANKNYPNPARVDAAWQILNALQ
#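 20 mM phosphate pH 7.0 + 0.01% (detergent screen) or 0.0001% Triton X-100; 5.3 nM AmpC reagent; cpd preinc 15 min RT; nitrocefin (800 uM stock) to start; A480 q20 s × 4 min; Activity was normalised to no-enzyme and no-compound control wells.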
# AmpC inh detg = AmpC beta-lactamase inhibition with detergent present; P00811; AmpC hydrolysis of nitrocefin, absorbance 480 nm, 0.01% Triton; Potency, µM (series often up to 114 µM), without a hit: top-dose activity change, negative = inhibition, hits mostly inhibitors; hit rate 0.041% among 370,000; AID 485294;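 note: 0% = no-compound wells and -100% = no-enzyme wells; nearly all actives have a fitted effect of over 25% in size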
#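 20 mM phosphate pH 7.0 + 0.01% (detergent screen) or 0.0001% Triton X-100; 5.3 nM AmpC reagent; cpd preinc 15 min RT; nitrocefin (800 uM stock) to start; A480 q20 s × 4 min; Activity was normalised to no-enzyme and no-compound control wells.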
# Sm TGR block = blocks Schistosoma mansoni thioredoxin glutathione reductase | Q962Y6 | purified TGR, DTNB reduction, TNB absorbance 405 nm | Potency, µM (top dose mostly 114 µM), inactives show top-dose activity change, negative = inhibition, usual class: inhibitors | hit rate 3% among 360,000 | AID 485364; note: nearly all actives have a fitted effect of over 60% in size
#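 TGR 20 nM + NADPH 100 uM (dispensed conc.), cpd preinc 15 min RT; start with NADPH (500 uM addition) then DTNB (15 mM addition). Kinetic TNB absorbance, 405 nm filter. Four-parameter Hill fit across titration.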
# Starred values were filed as active, the others as inactive; ? = inconclusive; . = no result given; [ ] = dose if it differs, or a comment. Calls come from the whole dose curve; as a rule, active = well fitted curve in the direction sought with a large enough effect; inconclusive = small, poorly fitted or top-dose-only effect, or another doubt; inactive = no such curve, though single readings can be large; an effect the other way counts as inactive or inconclusive. Unless noted, % is set by controls: 0 for no effect and ±100 for the full control effect; potency is the fitted concentration of half-maximal effect.
SMILES,AmpC no deterg,AmpC inh detg,Sm TGR block
CC1(C)CC(=O)C2=C(C1)OC1=C(C(=O)CC(C)(C)C1)C2c1ccc(O)cc1O,-14.2%,-6.7%,22.4µM*
COc1ccc(NC2=NCC(Cc3ccc(Br)cc3)S2)cc1 (configuration not stated),-20.8%,5.8%,3.4%
COc1ccc(-c2cc(C(F)(F)F)n3nc(C(=O)NCc4ccco4)cc3n2)cc1,110.8%,-17.5%,?
CCn1c(SCC(=O)N/N=C/C=C/c2ccco2)nc2ccccc21,-35.8%,-2.1%,14.1µM*
CC(C)Cn1c(=S)[nH]c2cc(C(=O)NCc3ccccc3F)ccc2c1=O,-34.8%,-4.9%,-1.0%
COc1cccc2cc(C(=O)C3=C(O)C(=O)N(CCN4CCOCC4)C3c3ccc(C(C)(C)C)cc3)oc12 (configuration not stated),116.7%,-4.6%,?
CCOC(=O)c1c(C)oc2cc(Br)c(O)c(Br)c12,-32.0%,?,17.9%
Cc1ccc(NC(=O)CSc2nc(-c3ccco3)nc3cc(=O)[nH]n23)cc1C,.,-0.2%,22.4µM*
Clc1ccc(C2=Nc3cc(Cl)ccc3OC2)cc1,3.5%[2.29 µM],-3.7%,-4.0%
Cc1ccc2cc(CCNC(=O)c3ccco3)c(=O)[nH]c2c1,-19.9%,?,-25.6%
COc1ccc(S(=O)(=O)N(C)C[C@H]2Oc3c(NC(=O)c4ccncc4)cccc3C(=O)N([C@H](C)CO)C[C@@H]2C)cc1,56.6%,.,.
Cc1ccc(C(=O)N/C(=C/c2ccco2)C(=O)NCc2ccco2)cc1,-35.7%,1.9%,39.8µM*
O=[N+]([O-])c1ccc(C(O)CSC(=S)N2CCCCC2)cc1 (configuration not stated),-23.8%,-5.6%,-4.5%
Cc1cc(N2CCN(c3ccccc3)CC2)nc(-c2ccccc2)n1,30.8%,?,3.8%
O=C(Nc1cccc(Cl)c1Cl)c1cc2nc(-c3ccc4c(c3)OCO4)cc(C(F)(F)F)n2n1,.,1.3%,-2.2%
CCc1cccc(CC)c1NC(=O)C(CC)n1nc(C)n2c(cc3cc(C)ccc32)c1=O (configuration not stated),.,12.8%,-0.8%
CC(CNC(=O)CCC(=O)N1CCOc2ccccc21)c1ccccc1 (configuration not stated),12.1%,?,-2.3%
CC(CC1C(C#N)=C(N)OC2=C1C(=O)CCC2)c1ccccc1 (configuration not stated),-29.5%,2.0%,1.26µM*
COc1ccc(C(=O)C2CCCN(C(=O)c3noc4c3CCCC4)C2)cc1F (configuration not stated),40.0%,9.7%,5.6%
O=C(CC1C(=O)OCC2CCCCN21)Nc1ccccc1C(F)(F)F (configuration not stated),-12.0%,5.5%,?
CCN=c1scc(-c2ccco2)n1/N=C/c1ccc(OC)c(O)c1,.,-7.2%,?
O=C(Nc1ccc(F)cc1F)C1CCCN1S(=O)(=O)c1ccc(-c2ccc(=O)[nH]n2)s1 (configuration not stated),22.2%,-12.7%,-31.3%
CCOC(=O)c1cnn(-c2cccc(F)c2)c1C1CCNCC1,.,-1.3%,44.7µM*
C=CCc1ccccc1OCC(O)CNC(C)C (configuration not stated),-7.5%,-8.3%,25.1µM*
CCOc1ccccc1Nc1nc(-c2ccc(C)cc2)c(CC(=O)O)s1,.,-3.7%,39.8µM*
SMILES,AmpC no deterg,AmpC inh detg,Sm TGR block
O=C(NCc1ccc(Cl)cc1)C1CCN(S(=O)(=O)c2cccc3nonc23)CC1,-12.6%,-6.5%,5.1%
Cc1sc(-n2c(C)cc(C=C3C(=O)NC(=O)NC3=O)c2C)c(C#N)c1C,-1.1%,-1.0%,?
O=c1[nH]c(SCc2ccc(F)cc2Cl)nc2ccccc12,-58.6%,1.2%,-16.9%
Cc1noc(C)c1C(=O)NCc1ccco1,-11.7%,-9.7%,-16.8%
Cc1cc(C)nc(SCC(=O)NC2CCCCC2C)n1 (configuration not stated),-9.7%,-12.7%,-6.9%
O=C(/C=C/c1ccco1)Nc1scc(-c2ccccc2)c1C(=O)O,-36.7%,0.3%,8.91µM*
CCSc1nnc2c(n1)OC(c1ccc(OC)c(OC)c1)N(C(C)=O)c1ccccc1-2 (configuration not stated),.,11.4%,-0.4%
Cc1ccc(C(=O)CC(=O)COc2ccc(Cl)cc2C)cc1,2.24µM*,?,-19.3%
C=CCn1c(SCC(=O)NCCOC)nc2scc(-c3ccco3)c2c1=O,15.6%,-14.2%,17.8µM*
COCCn1c(C)cc(/C=C(\C#N)C(=O)OCC(=O)Nc2ccc(S(N)(=O)=O)cc2)c1C,-27.0%,-16.6%,39.8µM*
Cc1ccc(S(=O)(=O)N2CCn3cccc3C2C)cc1 (configuration not stated),24.8%,?,?
CCCC(=O)OCCNc1cc(SCc2ccco2)c2nonc2c1[N+](=O)[O-],-15.9%,3.3%,14.1µM*
N#CC1=C2SCN(C3CCCCC3)CN2C(=O)CC1c1ccc(Br)cc1 (configuration not stated),.,0.9%,10µM*
Cc1ccc(OCCNC(=O)CCNC(=O)c2ccc(Cl)cc2)cc1,-13.0%,-2.6%,-0.5%
COc1cc(CNc2ccc(N3CCCC3)cc2)ccc1OCc1ccccc1,-22.1%,-14.5%,44.7µM*
O=C(NNC1CC(=O)N(c2ccc(F)cc2)C1=O)c1cccnc1 (configuration not stated),-16.1%,3.5%,7.94µM*
N#Cc1ccc(S(=O)(=O)N2CCN(CC(=O)NCC3(N4CCOCC4)CCCCC3)CC2)cc1,197.2%,6.1%,-1.6%
Cn1c(=O)c(C(=O)COC(=O)c2cc(C3CC3)nc3ccccc23)c(N)n(Cc2ccccc2)c1=O,6.0%,?,-1.7%
CC(C)c1cc(N2CCC(=O)NC2=O)cc(C(=O)O)c1O,-5.1%,5.5%,2.9%
COc1cccc(CN2CCNC(=O)C2CC(=O)N(C)CCC2CCOCC2)c1OC (configuration not stated),49.6%,3.2%,25.1µM*
O=C(NNS(=O)(=O)c1ccc(F)cc1)c1cnn(-c2ccccc2)c1C(F)(F)F,-18.0%,12.6%,5.3%
Cc1ccc(C2=Nc3ccccc3N(CC(=O)Nc3ccccc3F)C(=O)C2)cc1C,.,18.9%,2.6%
O=C(c1cccc(Cl)c1)N1c2nc(-c3ccco3)nn2C2(CCCCC2)[C@@H]2CCCC[C@@H]21,.,15.7%,-25.2%
O=C(NCc1ccc2c(c1)OCO2)c1cc2c(s1)CSC2,-34.2%,-14.3%,-12.1%
CCN(CC)S(=O)(=O)c1cccc(NC(=O)CCNC(=O)c2ccc([N+](=O)[O-])cc2)c1,-3.6%,2.2%,10.2%
COC(=O)c1ccc(C2NC(=O)CCC2[N+](=O)[O-])cc1 (configuration not stated),-15.8%,0.5%,1.0%
C/C(=N\NC(=O)C1CC1)c1cccc(NC(=O)c2cccc(Cl)c2)c1,-9.6%,-0.9%,2.3%
Cn1c(=O)c2c(nc(Oc3ccccc3Cl)n2Cc2ccc(C#N)cc2)n(C)c1=O,.,2.3%,8.9%
O=C1CC(N2CCSCC2)C(=O)N1c1ccc(Br)cc1 (configuration not stated),-9.6%,-5.3%,?
